In PubChem BioAssay (NCATS):
Records with an inconclusive call do not appear. Entries that show only a call come without a potency. Activity calls are given as the source filed them. Calls follow the shape of the dose curve; as a rule, active = well fitted inhibition curve with a large enough effect; inconclusive = small, poorly fitted or top-dose-only effect; inactive = flat fitted curve, though single readings scatter. Peptide text beside a SMILES is read from it.

These compounds were tested on PC49 (assay: qHTS profiling for inhibitors of Plasmodium falciparum proliferation (AID 504749; also: nearly all actives have a fitted effect of over 60% in size)). Settings: P. falciparum in erythrocytes, SYBR Green DNA, 72 h; series mostly up to 12.8 µM.
Outline: (§1)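 P. falciparum-infected erythrocytes (0.3% parasitemia, 2.5% hematocrit) incubated with compound 72 h at 37 C, 5% CO2. Parasite DNA detected by SYBR Green after lysis, overnight at room temperature; normalised to 0.29 uM artemisinin and DMSO.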
Potency is read from the fitted curve at half-maximal effect.

Structure (SMILES) | Potency
CC1CCC(C(C)C)C(=O)C1 (centres undefined) | inactive
CC(=O)N[C@H](CC(C)C)C(=O)O | inactive
CC(C)C1CCC(C(=O)NC(Cc2ccccc2)C(=O)O)CC1 (centres undefined) | inactive
COc1ccc2cc(C(C)CO)ccc2c1 (centres undefined) | inactive
CNC1C(OC2C(O[C@@H]3C(O)C(O)[C@@H](N=C(N)N)C(O)C3N=C(N)N)OC(C)[C@@]2(O)CO)OC(CO)C(O)C1O (some centres undefined) | inactive
CC1C2CCC3C4CC=C5CC(N(C)C)CC[C@@]5(C)C4CC[C@@]32CN1C (some centres undefined) | inactive
C[C@]12C=CC(=O)C=C1CCC1C2C(O)C[C@]2(C)C1CC[C@]2(O)C(=O)CO (some centres undefined) | inactive
COc1ccc2c(c1)N(C[C@@H](C)CN(C)C)c1ccccc1S2 | inactive
CCOC(=O)C1=CC(OC(CC)CC)C(NC(C)=O)C(N)C1 (centres undefined) | inactive
CN(C)CCc1c[nH]c2ccc(CC3COC(=O)N3)cc12 (centres undefined) | inactive
NCC1CCC(N)C(O[C@@H]2C(O)[C@H](O[C@H]3OC(CO)C(O)C(N)C3O)[C@@H](N)C[C@H]2N)O1 (some centres undefined) | inactive
OCC1O[C@H](OC2C(CO)O[C@@](O)(CO)C2O)C(O)C(O)C1O (some centres undefined) | inactive
CC1(C)OC2CO[C@]3(COS(N)(=O)=O)OC(C)(C)OC3C2O1 (some centres undefined) | inactive
CC(=O)OC1CCC2C3CCc4cc(O)ccc4C3CCC12C (centres undefined) | inactive
CN(C)CCCOC1C(C(O)CO)OC2OC(C)(C)O[C@@H]21 (some centres undefined) | inactive
COc1cc(C2c3cc4c(cc3C(O[C@@H]3OC5COC(c6cccs6)OC5C(O)C3O)C3COC(=O)C23)OCO4)cc(OC)c1O (some centres undefined) | 4.47 µM (active)

The compounds below were run on SC27B in the same assay as above. Settings: P. falciparum in erythrocytes, SYBR Green DNA, 72 h; series mostly up to 12.8 µM.
Outline: as §1

Structure (SMILES) | Potency
CCC(C)C(=O)OC1CCC=C2C=CC(C)C(CCC3CC(O)CC(=O)O3)[C@@H]21 (some centres undefined) | inactive
C[C@]1(c2ccccc2)OC(C(=O)O)=CC1=O | inactive
OCC1OC([S-])[C@H](O)C(O)C1O.[Au+] (some centres undefined) | inactive
COC(=O)N/N=C/C1=C[N+](=O)c2ccccc2[N+]1=O | inactive
CN1CC(=O)N=C1N | inactive
CNC1CC(N)[C@H](O)[C@@H](O[C@@H]2OC(CO)C3OC4(OC(C(N)CO)C(O)C(O)C4O)O[C@@H]3[C@H]2O)C1O (some centres undefined) | inactive
COC1C=CO[C@@]2(C)Oc3c(C)c(O)c4c(O)c(c(C=NN5CCN(C)CC5)c(O)c4c3C2=O)NC(=O)/C(C)=C\C=CC(C)C(O)[C@@H](C)C(O)C(C)[C@H](OC(C)=O)C1C (some centres undefined) | 0.282 µM (active)
CC(=O)N[C@@H]1C(O)OC(CO)C(O)C1O (some centres undefined) | inactive
CCC(CCC(C)C1CCC2C3CC=C4CC(O)CC[C@@]4(C)C3CC[C@@]12C)C(C)C (some centres undefined) | inactive
O=C1OC(CO)C(O)C(O)C1O (centres undefined) | inactive
COc1ccc(CC(N)C(=O)NC2C(CO)OC(n3cnc4c(N(C)C)ncnc43)C2O)cc1 (centres undefined) | 1 µM (active)
CCCC(=O)O[C@]1(C(=O)CO)CCC2[C@@H]3CCC4=CC(=O)CC[C@]4(C)C3C(O)C[C@]21C (some centres undefined) | inactive
COC(=O)C(Cc1ccccc1)NC(=O)C(N)CC(=O)O (stereo not drawn) (H-Asp-Phe-OMe; configuration not given here) | inactive
CC[C@@]12CCCN3CCc4c(n(c5ccccc45)[C@](O)(C(=O)OC)C1)C32 (some centres undefined) | inactive
CC1(C)SC2C(N3C(=O)C(c4ccccc4)NC3(C)C)C(=O)N2C1C(=O)O (centres undefined) | inactive
CC1CCC(C(C)C)C(=O)C1 (centres undefined) | inactive
CC(=O)N[C@H](CC(C)C)C(=O)O | inactive
CC(C)C1CCC(C(=O)NC(Cc2ccccc2)C(=O)O)CC1 (centres undefined) | inactive
COc1ccc2cc(C(C)CO)ccc2c1 (centres undefined) | inactive
COc1ccc2cc1Oc1ccc(cc1)CC1c3c(cc4c(c3Oc3cc5c(cc3OC)CCN(C)C5C2)OCO4)CCN1C (centres undefined) | 7.08 µM (active)
CNC1C(OC2C(O[C@@H]3C(O)C(O)[C@@H](N=C(N)N)C(O)C3N=C(N)N)OC(C)[C@@]2(O)CO)OC(CO)C(O)C1O (some centres undefined) | inactive
CC1C2CCC3C4CC=C5CC(N(C)C)CC[C@@]5(C)C4CC[C@@]32CN1C (some centres undefined) | inactive
C[C@]12C=CC(=O)C=C1CCC1C2C(O)C[C@]2(C)C1CC[C@]2(O)C(=O)CO (some centres undefined) | inactive
COc1ccc2c(c1)N(C[C@@H](C)CN(C)C)c1ccccc1S2 | inactive
CCOC(=O)C1=CC(OC(CC)CC)C(NC(C)=O)C(N)C1 (centres undefined) | inactive
CN(C)CCc1c[nH]c2ccc(CC3COC(=O)N3)cc12 (centres undefined) | inactive
NCC1CCC(N)C(O[C@@H]2C(O)[C@H](O[C@H]3OC(CO)C(O)C(N)C3O)[C@@H](N)C[C@H]2N)O1 (some centres undefined) | inactive
OCC1O[C@H](OC2C(CO)O[C@@](O)(CO)C2O)C(O)C(O)C1O (some centres undefined) | inactive
